Laboratory results published in PubChem BioAssay (Tox21).
Records with an inconclusive call do not appear. Entries that show only a call come without a potency. The source made the active and inactive calls. Calls follow the shape of the dose curve; as a rule, active = well fitted cell-killing curve with a large enough effect in the repeat runs; inconclusive = weak or mixed curves, or effect the other way; inactive = no such curve, though single readings can be large or run the other way.

Test: qHTS assay for small molecule activators of the heat shock response signaling pathway - cell viability counter screen (AID 743209); also: nearly all actives have a fitted effect of over 50% in size
Settings: HSE-bla HeLa viability, CellTiter-Glo luminescence, 5 h; series mostly up to 62.6 µM
From the text: U.S. Tox21 Program National Center for Advancing Translational Sciences [NCATS] NIH Chemical Genomics Center [NCGC] U.S. Environmental Protection Agency [EPA] National Institutes of Environmental Health Sciences [NIEHS] National Toxicology Program [NTP] U.S. Food and Drug Administration [FDA] Tox21 Assay Overview: Various chemicals, environmental and physiological stress conditions may lead to the activation of heat shock response/ unfolded protein response (HSR/UPR). There are three heat shock transcription factors (HSFs) (HSF-1, -2, and -4) mediating transcriptional regulation of the human HSR. To identify the compounds that activate HSR signaling, HSE-bla HeLa cell line (Invitrogen, Carlsbad, CA, USA) containing a beta-lactamase reporter gene under the control of the heat shock response elements was used to screen Tox21 10K compound library. The cytotoxicity of the Tox21 compound library against the HSE-bla HeLa cell line was tested in parallel by measuring the cell viability using CellTiter-Glo assay (Promega, Madison, WI) in the same wells.
Tox21 Assay Protocol Summary: The CellSensor HSE-bla HeLa cells (Invitrogen, Carlsbad, CA, USA) were dispensed at 1500 cells/6uL/well into 1536-well black wall/clear bottom plates using a Multidrop combi (Thermo Fisher Scientific, Waltham, MA) dispenser. After the assay plates were incubated at 37 C and 5% CO2 overnight, 23 nL of compounds dissolved in DMSO, positive controls or DMSO only was transferred to the assay plate by a Pintool station (Kalypsys, San Diego, CA). The plates were incubated at 37 C for 5 h. After 1 uL of LiveBLAzerTM B/G FRET substrate was added using a Flying Reagent Dispenser (FRD, Beckman Coulter, Indianapolis, IN, USA), the plates were incubated at room temperature for 2.5 h, and fluorescence intensity was measured by an Envision plate reader (PerkinElmer, Shelton, CT). For cell viability readout that measures cytotoxicity, 3 ul/well of CellTiter-Glo reagent was added into the assay plates using a FRD. After 30 min incubation at room temperature, the luminescence intensity in the plates was measured using a ViewLux (PerkinElmer) plate reader.

SMILES	Potency
O=C(Nc1ccc([N+](=O)[O-])cc1)Nc1ccc([N+](=O)[O-])cc1	inactive
O=C(O)c1cccnc1C(=O)O	inactive
CCCOCCOCCO	inactive
CC1=CC(=O)CC(C)(C)C1(O)/C=C/C(C)=C\C(=O)O (stereo not given)	inactive
Nc1ccc(S(=O)(=O)O)cc1	inactive
Oc1cc(O)c(Cl)cc1Cl	inactive
CC(C)(C)C(=O)O	inactive
CC#N	inactive
C[C@@H]1C[C@H]2[C@@H]3CCC4=CC(=O)C=C[C@]4(C)[C@@]3(F)[C@@H](O)C[C@]2(C)[C@H]1C(=O)CO	inactive
CN1CCN(c2c(F)cc3c(=O)c(C(=O)O)cn4c3c2OCN4C)CC1	inactive
COCCOC	inactive
Brc1cc(-c2ccc(Br)c(Br)c2Br)cc(Br)c1Br	inactive
CC(=O)CC(c1ccc([N+](=O)[O-])cc1)c1c(O)c2ccccc2oc1=O (stereo not given)	inactive
Cc1nc2ccccn2c(=O)c1CCN1CCC(C(=O)c2ccc(F)cc2)CC1	inactive
CC(C)CCCCCCOC(=O)CCCCC(=O)OCCCCCCC(C)C	inactive
Fc1ccccc1[C@@H](F)COC1CCC(Nc2ncnc3[nH]ncc23)CC1 (stereo not given in full)	inactive
CCC(C)(O)CCC=C(C)C (stereo not given)	inactive
CCOC(=O)C(C)Oc1ccc(Oc2nc3ccc(Cl)cc3o2)cc1 (stereo not given)	inactive
CCC(C)=O	inactive
ON(Cc1ccccc1)Cc1ccccc1	inactive

SMILES	Potency
O=C(c1ccc(O)cc1)c1ccc(Cl)cc1	inactive
Cc1cc(S(=O)(=O)O)ccc1N=Nc1c(O)ccc2ccccc12	inactive
O=C(CCCN1CCN(c2ccc(F)cc2)CC1)NC1c2ccccc2CSc2ccccc21 (stereo not given)	inactive
O=C1NCCN1	inactive
OC/C(Br)=C(\Br)CO	inactive
CC(C)OCC1CO1 (stereo not given)	inactive
O=C(O)c1ccc(CO)o1	inactive
CCCCC/C(=C\c1ccccc1)CO	inactive
COc1cc2c(cc1OC)-c1cc(=Nc3c(C)cc(C)cc3C)n(C)c(=O)n1CC2	inactive
CCCCC(=O)O[C@]1(C(=O)CO)[C@@H](C)C[C@H]2[C@@H]3CCC4=CC(=O)C=C[C@]4(C)[C@@]3(F)[C@@H](O)C[C@@]21C	inactive
COc1cc2[nH]c(=O)[nH]c(=O)c2cc1OC	inactive
CCCc1c(OCCCOc2ccc(OCC(=O)O)cc2)ccc(C(C)=O)c1O	inactive
CCCC(=O)O[C@]1(C(=O)COC(=O)CC)CC[C@H]2[C@@H]3CCC4=CC(=O)CC[C@]4(C)[C@H]3[C@@H](O)C[C@@]21C	inactive
CC(C)(CCl)c1ccccc1	inactive
CC(C)CCCC(=O)O	inactive
Cc1ccccc1N1C(=O)c2cc(S(N)(=O)=O)c(Cl)cc2NC1C (stereo not given)	inactive
CCCOC(=O)c1ccc(C(=O)OCCC)nc1	inactive
COC(=O)CC(=O)C(C)(C)C	inactive
Cc1cc(OI)c(C(C)C)cc1-c1cc(C(C)C)c(OI)cc1C	inactive
CC(=O)Nc1ccc(N)cc1	inactive
